High-throughput results as filed in PubChem BioAssay.
TDP-43 tox inh: inhibitors of TDP-43 toxicity in yeast. yeast TDP-43 toxicity rescue, BacTiter-Glo growth, 24 h. Potency, µM (series often up to 46.1 µM), hits mostly activators. 0.45% of 45,000 active. AID 1347073; active means well fitted activation curve with a large enough effect; further: nearly all actives have a fitted effect of over 55% in size
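TDP-43-expressing yeast, pregrown in raffinose, seeded at OD600 0.02 in galactose medium with compound for 24 hr at 30 deg C. Growth read by BacTiter-Glo luminescence, so rescue of toxicity appears as activation.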
Numbers stand for hits; – = inactive. The full list was thinned out, with hits kept by preference.

SMILES	TDP-43 tox inh
O=C(O)c1cccc(-n2cnc3cccnc32)c1	–
Cc1nc(N2CCCCC2)c2c(C)c(C(=O)Nc3ccccc3C(F)(F)F)sc2n1	18µM
N/C(=N\OC(=O)c1ccc([N+](=O)[O-])cc1)c1cccnc1	–
Cc1cccc(NC(=O)CSc2nnc(NC(=O)C3CC3)s2)c1C	–
O=C(NCc1cccc(Cl)c1)c1ccc(-c2cccnc2)c2ccoc12	14µM
O=C(COC(=O)CCC(=O)c1ccc(Cl)cc1)NCc1ccc(F)cc1	–
CSc1ccc(CCNC(=O)C(C)n2nc(C)c3sc4ccccc4c3c2=O)cc1 (configuration not stated)	–
COc1ccc(OC)c(CCNC(=O)C2=C(C)C(=O)OC23CCC(C)CC3)c1 (configuration not stated)	–
Cn1cc(-c2ccc(C(=O)NCc3cccc(Cl)c3)c3occc23)cn1	–
N/C(=N\OC(=O)Cc1ccc([N+](=O)[O-])cc1)c1ccc([N+](=O)[O-])cc1	–
Cc1ccc(CC2(C)C(=O)Nc3c(Cl)cccc32)cc1 (configuration not stated)	8.91µM
COC(=O)c1cc2sc(C)cc2n1Cc1nc(-c2ccc(C)cc2)oc1C	–
COC(=O)c1c(NC(=O)CSc2ncnc3ccccc23)sc(C)c1C	–
CN(C)c1ccc(C(=O)c2ccccc2C(=O)O)cc1[N+](=O)[O-]	–
Cc1nc(N2CCN(C)CC2)c2c(C)c(C(=O)Nc3ccc(F)cc3)sc2n1	–
O=C(COC(=O)c1ccc([N+](=O)[O-])o1)NC1CCS(=O)(=O)C1 (configuration not stated)	–
COc1cccc(C(N)c2nc(-c3cc(F)cc(F)c3)cs2)c1 (configuration not stated)	–
CCCCSc1nc(C)c(C(C)=O)cc1C#N	6.31µM
CC(=O)Nc1ccc(NC(=O)COC(=O)c2ccc([N+](=O)[O-])o2)cc1	–
COc1ccccc1OCc1nnc(-c2ccccc2)o1	–
COCCCN1C(=O)c2ccccc2CC1(C)C(=O)NC1CCCCC1 (configuration not stated)	–
COc1ccc2c(c1)Cc1sc(NC(=O)c3ccccc3C)nc1-2	–
O=[N+]([O-])c1ccccc1S(=O)(=O)NCc1ccco1	–
Cc1ccccc1-c1cc2nc(NCCCN(C)C)n(C)c(=O)c2s1	–
COc1cccc(CC(=O)N2CCN(c3ccccc3[N+](=O)[O-])CC2)c1	–
SMILES	TDP-43 tox inh
CC(=O)Nc1ccc(OCCOc2ccccc2C(C)=O)cc1	–
COc1ccc(-c2onc(C)c2-c2ccc(C(=O)OC(C)C)o2)c(O)c1	15.8µM
Cc1csc(NC(=O)c2ccc(COc3ccccc3)o2)n1	17.8µM
COc1cccc(CNC(=O)CNS(=O)(=O)c2ccc3nc(C)sc3c2)c1	–
O=S(=O)(NCc1ccco1)c1ccc(Cl)cc1Cl	–
COc1ccc(CNC(=O)c2cc3sccc3n2C)cc1	13µM
C/C(=N\Nc1cccc(C(=O)O)c1)c1ccc(Cl)s1	–
CCN(CC)S(=O)(=O)c1ccc2c(c1)N(CC(=O)Nc1c(C)cccc1C)C(=O)C1CCCN21 (configuration not stated)	–
Cc1cccc(NC(=O)C2CCCN(c3nnc(-n4c(C)ccc4C)s3)C2)c1C (configuration not stated)	–
CCc1ccccc1NC(=O)Cn1nnc(-c2nc(-c3ccc(C)cc3)no2)c1N	–
NC(=S)N/N=C/c1cccc(/C=N/NC(N)=S)c1	–
CCOC(=O)c1oc2c(c1C)-c1nn(Cc3cccc(Cl)c3)cc1CC2	–
COC(=O)c1c(-c2cccs2)csc1NC(=O)COc1ccc(C(C)C)cc1	–
N#C/C(=C/c1ccc(N2CCOCC2)o1)c1ccc(Br)cc1	14µM
CC(C)(C)c1ccc(C2=NC(C)(C)N(CC(=O)Nc3ccc(F)c(F)c3)C2=O)cc1	–
Cc1cccc(OCCC(=O)Nc2ccc(F)c(Cl)c2)c1	12.6µM
CC(NC(=O)/C=C/c1ccc(Br)cc1)c1ccccc1 (configuration not stated)	–
Cc1ccc(NC(=O)Cn2cc(C(=O)C3CCCCC3)c3ccccc32)cc1	–
O=S(=O)(c1cc(C(F)(F)F)ccc1Cl)N1CCN(c2ncnc3ccccc23)CC1	–
COc1ccc(/C(O)=C2/C(=O)C(=O)N(c3ncccn3)C2c2ccc(F)cc2)cc1 (configuration not stated)	–
Fc1cccc(-n2ncc3c2ncn2nc(COc4ccc(Cl)cc4)nc32)c1	–
CC(O)(c1ccc(F)c(F)c1)c1nc(-c2ccc(Cl)cc2)cs1 (configuration not stated)	–
Cc1cc(/C=N/NC(N)=S)c(O)c(/C=N/NC(N)=S)c1	–
COc1ccc(C(CC(=O)Nc2ccc(C(C)=O)cc2)N2Cc3ccccc3C2=O)cc1 (configuration not stated)	–
CC(C)c1cccc(-c2csc(C(C)(O)c3ccccc3)n2)c1 (configuration not stated)	–
SMILES	TDP-43 tox inh
CCC(C)C(=O)Nc1nc2ccc(OC)cc2s1 (configuration not stated)	11µM
CCOc1ccccc1NC(=O)CSC1=NN2CCCC(=O)N=C2S1	–
COc1cc(NC(=O)c2cc(C3CC3)nc3c2c(C)nn3-c2ccc(C)cc2)cc(OC)c1	–
CCCCN(CC)CCCNC(=O)C1CCN(c2nc3ccc(CC)cc3s2)CC1	–
Cc1ccc(OCCC(=O)Nc2ccc(F)c(F)c2)cc1	–
COc1ccc(Br)cc1CNC(=O)C(C)n1nc(C)n2c(cc3occc32)c1=O (configuration not stated)	–
COc1ccccc1N1CCN(C(=O)c2ccc3c(c2)N(Cc2cc(C)ccc2C)C(=O)c2ccccc2S3(=O)=O)CC1	–
O=C(Nc1nnc(N2CCCCCC2)s1)Nc1ccccc1C(F)(F)F	–
CN1CCN(c2oc(/C=C/c3ccc(F)cc3)nc2C#N)CC1	–
COC(=O)c1cc(Sc2cccc(Cl)c2Cl)ccn1	12.6µM
CC(NC(=O)OCc1ccccc1)C(=O)Oc1cc2oc(=O)cc(-c3ccccc3)c2cc1Cl (configuration not stated)	4.5µM
CCN(CC)c1ccc(/C=C/C(=O)c2ccc(Br)cc2)cc1	–
Cc1cc2nc(-c3ccc(NC(=O)c4ccc(OCC(C)C)cc4)cc3)oc2cc1C	–
COc1ccc(Cl)cc1NC(=S)Nc1ccc(Cl)cn1	–
Cc1ccc(CSC2=Nc3ccccc3C3=NC(CC(=O)NC4CCCCC4)C(=O)N23)cc1 (configuration not stated)	–
C#CCOc1nc(Nc2cccc([N+](=O)[O-])c2)nc(OCC#C)n1	–
COC(=O)c1ccccc1NC(=S)N(Cc1ccc2c(c1)OCO2)Cc1cc2cccc(C)c2[nH]c1=O	–
CCN(CC)c1ccc(NC(=O)c2ccc(=O)[nH]c2)cc1S(=O)(=O)Nc1ccccc1OC	–
O=C1CC(N2CCSCC2)C(=O)N1c1ccccc1 (configuration not stated)	–
CC(C)(C)c1ccc(OCC(=O)NNC(=S)NC(=O)c2ccccc2[N+](=O)[O-])c(Br)c1	11µM
COc1ccc2nc(NC(=O)Nc3ccccc3OC)sc2c1	–
CCC(C)N1CCNCC1 (configuration not stated)	–
Cc1ccc(NC(=O)Nc2ccc(F)c(Cl)c2)cc1	–
COc1ccc2nc(N3CCCCC3)c(/C=C3\SC(=S)NC3=O)cc2c1	–
Cc1ccc(NC(=O)c2ccc(Cl)cc2Cl)c(C(=O)c2ccccc2)c1	–
